This passage reports outcome and AC50 results from PubChem BioAssay (EPA / NIEHS).

Common to all, as to settings: mRNA level, 48 h; actives raise or lower the signal
Read-out in test [1]: Cytochrome P450 (CYP24A1), CYP24A1 (gene 1591)
As to the kind of experiment: LTEA_HepaRG_CYP24A1: Life Technologies and Expression Analysis (LTEA) Assay for Cytochrome P450 (CYP24A1) using HepaRG (AID 2283478). A digest of the protocol: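 qRT-PCR read-out: CYP24A1 transcript levels normalized to three housekeeping genes, bidirectional curve fits against 0.5% DMSO baseline. Human HepaRG cells treated 48 h with chemicals at eight concentrations from 100 uM in half-log steps.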

Read-out in test [2]: Cytochrome P450 (CYP1A2), CYP1A2 (gene 1544)
Kind of test: LTEA_HepaRG_CYP1A2: Life Technologies and Expression Analysis (LTEA) Assay for Cytochrome P450 (CYP1A2) using HepaRG (AID 2283479). The gist of the method:
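HepaRG, 48 h exposure, top 100 uM, half-log 8-pt, 0.5% DMSO vehicle, duplicates. Readout: TaqMan qRT-PCR of CYP1A2 mRNA, housekeeping-normalized (ACTB/GAPDH/POLR2A). Gain/loss fit relative to DMSO baseline.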

Read-out in test [3]: cysteine-aspartic acid protease (CASP8), CASP8 (gene 841)
Kind of test: LTEA_HepaRG_CASP8: Life Technologies and Expression Analysis (LTEA) Assay for cysteine-aspartic acid protease (CASP8) using HepaRG (AID 2283480). The gist of the method:
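qRT-PCR readout of CASP8 mRNA, normalized to three housekeeping genes, after 48 h chemical exposure of HepaRG cells; 8-point half-log series, top 100 uM, 0.5% DMSO vehicle. Bidirectional curve fitting against DMSO baseline.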

Read-out in test [4]: Cytochrome P450 (CYP2B6), CYP2B6 (gene 1555)
As to the kind of experiment: LTEA_HepaRG_CYP2B6: Life Technologies and Expression Analysis (LTEA) Assay for Cytochrome P450 (CYP2B6) using HepaRG (AID 2283481). A digest of the protocol: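 Read-out is CYP2B6 mRNA by TaqMan qRT-PCR, normalized to three housekeeping genes and fitted bidirectionally against 0.5% DMSO baseline. Human HepaRG cells received test chemicals for 48 h, top concentration 100 uM, half-log dilutions.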

Read-out in test [5]: Cytochrome P450 2C19 (Homo sapiens) (UniProt P33261)
As to the kind of experiment: LTEA_HepaRG_CYP2C19: Life Technologies and Expression Analysis (LTEA) Assay for CYP2C19 using HepaRG (AID 2283482). The gist of the method:
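HepaRG, 48 h chemical exposure, 8-pt half-log series from 100 uM in 0.5% DMSO, duplicates. Readout: CYP2C19 mRNA by TaqMan qRT-PCR, housekeeping-normalized. Bidirectional fit vs DMSO baseline; phenobarbital 1mM as induction control.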

Read-out in test [6]: CYP2C8 (gene 1558)
As to the kind of experiment: LTEA_HepaRG_CYP2C8: Life Technologies and Expression Analysis (LTEA) Assay for CYP2C8 using HepaRG (AID 2283483). The gist of the method: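 HepaRG (human liver line), 48 h chemical exposure, 8-pt half-log series from 100 uM, 0.5% DMSO vehicle. Readout: CYP2C8 transcript by qRT-PCR, housekeeping-normalized. Bidirectional fit vs DMSO baseline.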

Read-out in test [7]: CYP2C9 (gene 1559)
Kind of test: LTEA_HepaRG_CYP2C9: Life Technologies and Expression Analysis (LTEA) Assay for CYP2C9 using HepaRG (AID 2283484). A digest of the protocol: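 HepaRG, 48 h dosing, 8-pt half-log series, top 100 uM, 0.5% DMSO vehicle. Read-out: CYP2C9 transcript by TaqMan qRT-PCR, housekeeping-normalized (ACTB/GAPDH/POLR2A). Gain or loss fitted vs DMSO baseline.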

Read-out in test [8]: Cytochrome P450 3A4 (Homo sapiens) (UniProt P08684)
As to the kind of experiment: LTEA_HepaRG_CYP3A4: Life Technologies and Expression Analysis (LTEA) Assay for CYP3A4 using HepaRG (AID 2283487). A digest of the protocol:
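HepaRG, 48 h exposure, 8-pt CRC from 100 uM (half-log), 0.5% DMSO, duplicates; serum-free induction medium. Readout: CYP3A4 mRNA, qRT-PCR, ACTB/GAPDH/POLR2A normalization. Bidirectional fit vs DMSO.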

Read-out in test [9]: DNA damage-inducible transcript 3 (DDIT3), DDIT3 (gene 1649)
As to the kind of experiment: LTEA_HepaRG_DDIT3: Life Technologies and Expression Analysis (LTEA) Assay for DNA damage-inducible transcript 3 (DDIT3) using HepaRG (AID 2283488). The gist of the method: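 Cells are human HepaRG liver cells treated for 48 h with eight half-log concentrations up to 100 uM in 0.5% DMSO. Transcript levels come from qRT-PCR normalized to three housekeeping genes, with activity fitted in both directions relative to vehicle.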

Read-out in test [10]: Early growth response protein 1 (EGR1) transcription factor, EGR1 (gene 1958)
As to the kind of experiment: LTEA_HepaRG_EGR1: Life Technologies and Expression Analysis (LTEA) Assay for Early growth response protein 1 (EGR1) transcription factor using HepaRG (AID 2283490). The gist of the method: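 HepaRG, 48 h exposure, 8-pt half-log series from 100 uM, 0.5% DMSO vehicle; EGR1 transcript by TaqMan qRT-PCR (Fluidigm array), housekeeping-normalized; bidirectional fit relative to DMSO baseline.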

Read-out in test [11]: Ezrin (EZR), EZR (gene 7430)
Kind of test: LTEA_HepaRG_EZR: Life Technologies and Expression Analysis (LTEA) Assay for Ezrin (EZR) using HepaRG (AID 2283491). The gist of the method:
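Read-out is EZR transcript level by qRT-PCR, normalized to three housekeeping genes and fitted bidirectionally against the DMSO control. Human HepaRG cells received test chemicals for 48 h at eight half-log concentrations up to 100 uM in 0.5% DMSO.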

Read-out in test [12]: Cytochrome P450 3A7 (Homo sapiens) (UniProt P24462)
As to the kind of experiment: LTEA_HepaRG_CYP3A7: Life Technologies and Expression Analysis (LTEA) Assay for CYP3A7 using HepaRG (AID 2283492). A digest of the protocol:
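CYP3A7 transcript levels were read by TaqMan qRT-PCR on Fluidigm arrays after 48 h chemical exposure of human HepaRG cells, with housekeeping-gene normalisation. Eight half-log concentrations up to 100 uM in 0.5% DMSO were tested in duplicate.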

Read-out in test [13]: CYP3A5 (gene 1577)
As to the kind of experiment: LTEA_HepaRG_CYP3A5: Life Technologies and Expression Analysis (LTEA) Assay for CYP3A5 using HepaRG (AID 2283493). The gist of the method:
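Human HepaRG hepatic cells receive 48 h chemical treatment at eight concentrations (half-log steps from 100 uM) in 0.5% DMSO. Expression of CYP3A5 is quantified by Fluidigm qRT-PCR and normalized to three reference genes.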

Read-out in test [14]: Fatty Acid-Binding Protein 1 (FABP1), FABP1 (gene 2168)
As to the kind of experiment: LTEA_HepaRG_FABP1: Life Technologies and Expression Analysis (LTEA) Assay for Fatty Acid-Binding Protein 1 (FABP1) using HepaRG (AID 2283494). The gist of the method: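 qRT-PCR readout of FABP1 transcript (normalized to three housekeeping genes) after 48 h chemical exposure of HepaRG cells; eight concentrations, half-log steps, max 100 uM, 0.5% DMSO vehicle; gain or loss fitted relative to DMSO baseline.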

Read-out in test [15]: Cytochrome P450 7A1 (Homo sapiens) (UniProt P22680)
Kind of test: LTEA_HepaRG_CYP7A1: Life Technologies and Expression Analysis (LTEA) Assay for Cytochrome P450 7A1 (CYP7A1) using HepaRG (AID 2283496). The gist of the method:
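HepaRG, 48 h exposure, 8-pt half-log series from 100 uM, 0.5% DMSO vehicle, duplicates. Readout: TaqMan qRT-PCR mRNA vs three housekeeping genes; bidirectional curve fit against DMSO baseline.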

Read-out in test [16]: Glutathione S-Transferase (GSTA2), GSTA2 (gene 2939)
As to the kind of experiment: LTEA_HepaRG_GSTA2: Life Technologies and Expression Analysis (LTEA) Assay for Glutathione S-Transferase (GSTA2) using HepaRG (AID 2283497). The gist of the method: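 qRT-PCR readout of GSTA2 transcript, normalized to three housekeeping genes, fitted bidirectionally against 0.5% DMSO baseline. Differentiated HepaRG cells received compound for 48 h at 8 concentrations (top 100 uM, half-log steps).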

Read-out in test [17]: Pro-epidermal growth factor (Homo sapiens) (UniProt P01133)
As to the kind of experiment: LTEA_HepaRG_EGF: Life Technologies and Expression Analysis (LTEA) Assay for Epidermal growth factor (EGF) using HepaRG (AID 2283489). The gist of the method: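 qRT-PCR readout of EGF transcript after 48 h chemical exposure of HepaRG cells; eight concentrations from 100 uM down in half-log steps, duplicate wells, 0.5% DMSO vehicle. Bidirectional curve fitting against DMSO baseline.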

Read-out in test [18]: Cytochrome P450 4A22 (Homo sapiens) (UniProt Q5TCH4)
Kind of test: LTEA_HepaRG_CYP4A22: Life Technologies and Expression Analysis (LTEA) Assay for Cytochrome P450 4A22 (CYP4A22) using HepaRG (AID 2283495). The gist of the method: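 HepaRG, 48 h post-plating -> serum-free induction medium; dosed 48 h, duplicate, 8 conc. (100 uM top, half-log), 0.5% DMSO. Readout: CYP4A22 mRNA by qRT-PCR, ACTB/GAPDH/POLR2A normalization; gain/loss fit relative to DMSO.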

Read-out in test [19]: CYP4A11 (gene 1579)
As to the kind of experiment: LTEA_HepaRG_CYP4A11: Life Technologies and Expression Analysis (LTEA) Assay for CYP4A11 using HepaRG (AID 2283486). The gist of the method: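 CYP4A11 transcript levels were quantified by TaqMan qRT-PCR after HepaRG human liver cells were treated for 48 hours with test chemicals (top 100 uM, half-log dilutions, 0.5% DMSO). Gain or loss of signal was fitted relative to DMSO.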

Molecules are shown by their SMILES. The source made the active and inactive calls. How the source made its calls: active means hit-call score of the fitted dose curve at least 0.9, where 1 is the maximum; inactive means score below 0.9.

Sequence of Cytochrome P450 3A4 (Homo sapiens) (P08684 whole entry, looked up): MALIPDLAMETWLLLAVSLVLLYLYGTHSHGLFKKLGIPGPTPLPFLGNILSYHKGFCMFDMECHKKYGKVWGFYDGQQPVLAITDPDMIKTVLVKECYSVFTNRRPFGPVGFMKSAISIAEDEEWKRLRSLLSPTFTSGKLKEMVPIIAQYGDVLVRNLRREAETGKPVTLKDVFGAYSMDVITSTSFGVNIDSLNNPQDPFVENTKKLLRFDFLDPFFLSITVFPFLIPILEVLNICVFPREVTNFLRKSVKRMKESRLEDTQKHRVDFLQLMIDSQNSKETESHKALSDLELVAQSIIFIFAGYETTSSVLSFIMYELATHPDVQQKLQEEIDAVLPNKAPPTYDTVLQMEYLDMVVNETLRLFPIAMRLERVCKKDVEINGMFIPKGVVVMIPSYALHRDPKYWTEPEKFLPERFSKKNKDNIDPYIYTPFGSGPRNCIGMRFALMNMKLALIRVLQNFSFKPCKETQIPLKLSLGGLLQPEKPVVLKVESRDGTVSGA
Sequence of Cytochrome P450 2C19 (Homo sapiens) (P33261 whole entry, looked up): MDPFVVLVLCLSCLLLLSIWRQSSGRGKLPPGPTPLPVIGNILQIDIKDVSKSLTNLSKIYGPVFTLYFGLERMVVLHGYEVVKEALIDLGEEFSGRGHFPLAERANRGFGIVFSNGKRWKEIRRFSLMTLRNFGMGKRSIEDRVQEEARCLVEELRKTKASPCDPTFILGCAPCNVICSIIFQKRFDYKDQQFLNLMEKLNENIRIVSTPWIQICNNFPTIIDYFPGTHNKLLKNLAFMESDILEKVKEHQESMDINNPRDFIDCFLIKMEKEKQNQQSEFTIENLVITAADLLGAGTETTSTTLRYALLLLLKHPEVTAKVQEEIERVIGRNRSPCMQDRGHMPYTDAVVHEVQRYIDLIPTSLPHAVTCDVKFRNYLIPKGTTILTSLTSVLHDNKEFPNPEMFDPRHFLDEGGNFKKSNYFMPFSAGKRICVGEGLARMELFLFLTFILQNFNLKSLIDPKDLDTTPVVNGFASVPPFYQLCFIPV
Sequence of Cytochrome P450 3A7 (Homo sapiens) (P24462 whole entry, looked up): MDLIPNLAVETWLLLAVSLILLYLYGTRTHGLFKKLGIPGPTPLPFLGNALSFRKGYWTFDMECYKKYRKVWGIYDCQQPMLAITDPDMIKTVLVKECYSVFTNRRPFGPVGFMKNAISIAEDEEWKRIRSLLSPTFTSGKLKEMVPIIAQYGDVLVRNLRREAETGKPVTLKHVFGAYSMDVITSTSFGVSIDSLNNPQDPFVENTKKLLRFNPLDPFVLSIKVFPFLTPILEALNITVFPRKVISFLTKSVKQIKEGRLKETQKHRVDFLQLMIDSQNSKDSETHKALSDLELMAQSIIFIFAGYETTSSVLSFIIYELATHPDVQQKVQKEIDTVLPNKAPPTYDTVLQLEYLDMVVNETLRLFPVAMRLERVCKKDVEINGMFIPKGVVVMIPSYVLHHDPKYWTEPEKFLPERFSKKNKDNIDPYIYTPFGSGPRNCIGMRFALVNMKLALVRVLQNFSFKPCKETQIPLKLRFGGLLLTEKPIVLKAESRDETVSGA

`O=C(NS(=O)(=O)/C=C/c1cccs1)c1ccc(F)cc1Br`: the result in [1], in [2], in test [3], in test [4], in [6] and in [7] was inactive. Also, the result in test [9], in [10], in test [11], in [13] and in test [16] was inactive. The AC50 in [5] is 13 µM (active); in test [8], 5.73 µM (active); in [12], 5.96 µM (active); in [14], 26.6 µM (active); in [15], 27.9 µM (active).
With `CCCCC(CC)CO` (centres undefined), the outcome in [1], in test [3], in test [4], in test [5], in test [6] and in test [7] was inactive. The result in test [8], in test [9], in test [17], in test [10], in [11] and in [12] was inactive. The call in test [13], in test [14], in test [18], in test [15] and in test [16] was inactive. In addition, in [2], the AC50 was 50 µM (active).
Consider `CCCCCCC(C=O)=Cc1ccccc1`, for which the outcome in test [1], in test [2], in test [3], in test [5], in test [6] and in [7] was inactive. For the same molecule, the result in test [19], in test [8], in test [9], in test [10], in [11] and in [12] was inactive. Besides, the result in [13], in [14], in [15] and in [16] was inactive. In [4], the AC50 is 15.9 µM (active).
For `O=C(O)c1[nH]n(-c2ccc(S(=O)(=O)O)cc2)c(=O)c1N=Nc1ccc(S(=O)(=O)O)cc1`, the molecule was classed as inactive in test [1], in [3], in test [4], in test [5], in test [6] and in test [7]. In addition, the molecule was classed as inactive in test [8], in test [9], in test [17], in test [10], in [11] and in test [12]. The result in test [13], in test [14], in test [18], in test [15] and in test [16] was inactive. Besides, the AC50 in [2] was 14.8 µM (active).
